Screens from PubChem.
Fluorescein autfl: qHTS Assay for Spectroscopic Profiling in Fluorescein Spectral Region. max fluorescein-equivalent concentration, M. actives 0.91% (n = 59,000). Compound autofluorescence, 480/540 nm, fluorescein-equivalent; hits give high values. AID 593, 2007; in the data active = max fluorescein-equivalent concentration above about 10 nM; inconclusive = between about 1.1 nM and that limit
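Values reflect compound autofluorescence, normalized to fluorescein on the same plate and reported at each tested concentration. Conditions: 100 mM Tris pH 8.0, room temperature, 15 min, excitation 480 nm, emission 540 nm.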
TexasRed autofl: qHTS Assay for Spectroscopic Profiling in Texas Red Spectral Region | Compound fluorescence, Texas Red channel, 547/618 nm; hits give high values | max dye-equivalent concentration, M | actives 0.06% (n = 59,000) | AID 587, 2007; in the data active = max dye-equivalent concentration above about 10 nM; inconclusive = between about 1.1 nM and that limit
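Texas Red-region profiling: compounds in 100 mM Tris pH 8.0 were read at 547/618 nm after 15 min at room temperature. Intensities were normalized against a six-point Texas Red standard series to give dye-equivalent concentration.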
Resorufin autofl: qHTS Assay for Spectroscopic Profiling in Resorufin Spectral Region | Compound fluorescence, resorufin region 547/598 nm, buffer; hits give high values | max dye-equivalent concentration, M | actives 0.04% (n = 59,000) | AID 588, 2007
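Tris 100 mM pH 8.0; compound added, 15 min RT; CCD imager read, ex 547 nm/em 598 nm; signal normalized to resorufin standard curve (six concentrations per plate) as dye-equivalent concentration.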
A488 fluor: qHTS Assay for Spectroscopic Profiling in A488 Spectral Region; compound autofluorescence, A488 spectral region, dye equivalency; Compound Type: qHTS ECL - MLSMR; max dye equivalency, M; actives 0.1% (n = 59,000)
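Read-out: relative fluorescence at 480/540 nm, expressed as Alexa 488 dye-equivalent concentration from a six-point A488 standard included per plate. Conditions: 100 mM Tris, pH 8.0; 15 min incubation, room temperature.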
Rhodamine fluor: qHTS Assay for Spectroscopic Profiling in Rhodamine Spectral Region; max dye-equivalent concentration, M; Rhodamine-region fluorescence, 547/598 nm, Tris buffer; hits give high values; actives 0.05% (n = 59,000); AID 594, 2007; in the data active = max dye-equivalent concentration above about 11 nM; inconclusive = between about 1.1 nM and that limit
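qHTS spectral profiling of compounds without any target or enzyme present, in pH 8.0 Tris buffer; plates were read after a 15-minute room-temperature incubation using the rhodamine-region filter set.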
A647 fluor: qHTS Assay for Spectroscopic Profiling in A647 Spectral Region. Compound fluorescence, A647 channel (570/671 nm), Tris buffer. 59,000 tested, under 10 active. max dye-equivalent concentration, M;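 note: values scaled relative to a standard on each plate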
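Each compound's intrinsic fluorescence at 570 nm excitation and 671 nm emission is measured across its concentration series in 100 mM Tris, pH 8.0, after 15 min at room temperature, and reported relative to an A647 curve.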
* hit, by the source's call; i = inactive; ? = inconclusive; ! = not confirmed by another sample. This is a sample that favours compounds with a hit; in the whole collection about 0.9% have one here. Unless noted, the rule behind the calls is not given here.

SMILES	Fluorescein autfl	TexasRed autofl	Resorufin autofl	A488 fluor	Rhodamine fluor	A647 fluor
Cc1ccc(C2c3sc(=O)[nH]c3SC3C(=O)NC(=O)C32)cc1 (stereo not drawn)	1.2e-08M*	i	i	i	i	1e-09
CCCCOC(=O)CSc1nc(N)c(C#N)c(-c2ccc(OCC)cc2)c1C#N	i	?	i	i	i	1.4e-09
Cc1ccc(-c2cc(-c3nnc(SCC(=O)N(C)CCC#N)n3N)c3ccccc3n2)cc1	1.1e-08M*	i	i	i	i	1.1e-09
CCCOc1ccc(-c2nnc(-c3ccncc3)o2)cc1	?	i	i	i	i	5.9e-08
CN(C)c1ccc(/C=N/n2ncc3ccccc32)cc1	i	i	i	i	i	1e-09
O=C(COC(=O)c1cnccn1)Nc1ccc(Cl)cc1	1.1e-08M*	i	i	i	i	3.2e-09
COc1cc(C(=O)N(CCc2ccccc2)C2CC3CCC(C2)N3C)cc(OC)c1OC (stereo not drawn)	i	?	i	i	i	6.2e-09
OC[C@@H]1O[C@@H](n2cnc3cncnc32)[C@@H](O)[C@H]1O	?	?	i	i	i	2.9e-09
N#CC1=C(N)C(C#N)(C#N)[C@H](c2ccoc2)[C@H]2CN(Cc3ccccc3)CC=C12	3.5e-08M*	?	i	?	i	2.2e-09
CN1C=CC2=C(C#N)C(N)C(C#N)(C#N)C(c3ccccc3)C2C1 (stereo not drawn)	3.3e-08M*	i	i	?	i	5.7e-08
N#CC1=C(N)OC2=C(CCC/C2=C/c2ccoc2)C1c1ccoc1 (stereo not drawn)	1.4e-08M*	?	i	i	i	5.2e-09
NC(=O)c1cc2ccc(O)cc2oc1=Nc1ccccc1	?	i	i	i	i	2.5e-08
Fc1ccc(Br)cc1C1C=C(c2ccc(Br)s2)Nc2ncnn21 (stereo not drawn)	?	i	i	i	i	3.4e-09
Clc1ccc(CN2CCCN(Cc3ccc(Cl)cc3)C2c2cc3ccccc3c3ccccc23)cc1	1.2e-08M*	i	i	i	i	3.5e-09
O=C(O)[C@H]1C[C@H](C(=O)O)N1	?	?	i	i	i	3.3e-08
CCN1C(=O)/C(=C2/SC(C)=C(C)N2CC)SC1=S	7.1e-08M*	i	i	?	i	1e-09
Cn1nc(-c2ccccc2)c2nc3ccccc3nc21	4.5e-07M*	i	i	2.7e-08M*	i	3.6e-08
OC[C@@H]1O[C@H](O)[C@@H](Cl)[C@H](O)[C@@H]1O	i	?	i	i	i	8.7e-09
COc1ccc(OC)c(/C=c2\sc3nc(-c4cccs4)nn3c2=O)c1	1.8e-07M*	i	i	?	i	2.4e-09
N=c1c(C(=O)NCc2ccc3c(c2)OCO3)cc2c(=O)n3ccccc3nc2n1Cc1cccnc1	?	i	i	i	i	4.4e-08
CCn1cc(C(=O)NCc2ccccn2)c(=O)c2cc(S(=O)(=O)N3CCCCC3)ccc21	1.7e-08M*	?	?	i	?	3.6e-08
N#CC1=C(N)SC(N)=C(C#N)C1CCc1ccccc1	1.2e-08M*	i	i	i	i	1.2e-08
C[C@@H]1O[C@@H](OC[C@@H]2O[C@@H](Oc3c(-c4ccc(O)c(O)c4)oc4cc(O)cc(O)c4c3=O)[C@H](O)[C@H](O)[C@@H]2O)[C@H](O)[C@H](O)[C@@H]1O	?	i	i	i	i	3.8e-09
CC(C)(C)OC(=O)[C@H]([C@@H]1N[C@@H](C(=O)O)C(C)(C)S1)N1C(=O)c2ccccc2C1=O	i	i	i	i	i	1e-09
Cn1c2ccccc2c(=O)n2c(=O)c3ccccc3cc12	3.9e-08M*	i	i	?	i	3.6e-09
SMILES	Fluorescein autfl	TexasRed autofl	Resorufin autofl	A488 fluor	Rhodamine fluor	A647 fluor
CC(=O)N1CC=C2C(C#N)=C(N)C(C#N)(C#N)C(C)C2C1 (stereo not drawn)	?	i	i	i	i	1e-09
CCN1C(=O)c2cccc3c(NC(=O)C4CCCCC4)ccc1c23	?	i	i	i	i	1.7e-09
CC(=O)O[C@@H]1C[C@]2(C)[C@H](C[C@@H](O)[C@H]3[C@@]4(C)CC[C@@H](O)[C@@H](C)[C@@H]4CC[C@@]32C)/C1=C(\CCC=C(C)C)C(=O)O	i	i	i	i	i	2.7e-09
Cn1cc[nH]c1=S	2.2e-08M*	i	i	i	i	1.8e-08
COc1ccc(-c2nnc(-c3ccc(N(C)C)cc3)o2)cc1	i	?	i	i	i	9.2e-09
COc1ccc(-c2cc([C@H](O)[C@@H]3CCCCN3)c3ccccc3n2)cc1	i	i	i	i	i	1e-09
CN1CCc2c(sc3c2C(=O)NC(c2cccs2)N3)C1 (stereo not drawn)	1.8e-08M*	?	i	i	i	3.3e-08
CCCCCCCCCCCCCCCC(=O)NC[C@@H](COP(=O)([O-])OCC[N+](C)(C)C)OCC	i	i	i	i	i	1e-09
CN(C)c1ccc(-c2nnc(-c3ccc(S(=O)(=O)C(F)F)cc3)o2)cc1	2e-08M*	i	i	i	i	2.5e-08
C[N@@+]1(CC[N@@+]2(C)CCC[C@H]2c2cccnc2)CCC[C@@H]1c1cccnc1	i	i	i	i	i	2.5e-09
N#Cc1c(/N=C/c2ccco2)sc2c1CCCCC2	i	i	i	i	i	1e-09
CN1Cc2sc(N)c(C#N)c2CC1(C)C	3.1e-08M*	?	i	?	?	1e-09
O[C@@H]1CC[C@H]2Cc3ccccc3N=C21	i	i	i	i	i	4.4e-09
CN[C@@H](CC(C)C)C(=O)N[C@@H]1C(=O)N[C@H](CC(N)=O)C(=O)N[C@H]2C(=O)N[C@H]3C(=O)N[C@H](C(=O)N[C@H](C(=O)O)c4cc(O)cc(O)c4-c4cc3ccc4O)[C@H](O)c3ccc(c(Cl)c3)Oc3cc2cc(c3O[C@@H]2O[C@@H](CO)[C@@H](O)[C@@H](O)[C@H]2O[C@H]2C[C@](C)(N)[C@H](O)[C@H](C)O2)Oc2ccc(cc2Cl)[C@@H]1O	?	i	i	i	i	3.9e-08
CC1=C(C#N)C(c2ccoc2)C(C(=O)OCc2ccccc2)=C(N)S1 (stereo not drawn)	i	i	i	i	i	7.1e-09
COc1ccc(CNC(=O)C(C#N)c2nc3ccccc3nc2N2CCN(C)CC2)cc1 (stereo not drawn)	i	i	i	i	i	1.5e-09
COc1ccc(C(=O)[C@H]2[C@H]3[C@@H](C(=O)[C@@H]4OC[C@H]3O4)[C@H]3C=Cc4ccccc4N32)c(OC)c1	i	i	i	i	i	2.1e-08
CCOC(=O)N1CCN(c2c(NCCCN(CC)Cc3ccccc3)c(=O)c2=O)CC1	i	?	i	i	i	6.2e-09
